Results as given in PubChem BioAssay (NCI).
This is part of a sample that, as a whole, favours compounds with a hit. Of some 83,000 tested, about 20% had one in any assay.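 In brief: 96-well plates, 48 h treatment, single concentration, percent growth endpoint.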 Unmarked numbers belong to inactive results. Calls of active or inactive are those of the source. The calls were made as follows: active = growth percent below 10; inactive = the rest.

What was measured:
Test in all cases: NCI-60 one-dose screen, 48 h (100 = growth as untreated, 0 = no growth, -100 = all killed)
Settings in all cases: 10 µM unless noted
[1] = test system: BT-549 breast
[2] = test system: MDA-MB-435 melanoma
[3] = test system: SW-620 colon
[4] = test system: MCF7 breast
[5] = test system: HCT-116 colon
[6] = test system: HCC-2998 colon
[7] = test system: KM12 colon

SMILES | growth [1] | growth [2] | growth [3] | growth [4] | growth [5] | growth [6] | growth [7]
Cn1cc(-c2csc(-c3c[nH]c4ncccc34)n2)c2cc(F)cnc21 | 74.1% | 20% | 81.3% | 56.8% | 59.8% | 62.2% | 49.4%
O=C(Nc1ccc(Cl)cc1)Nc1ccc(Oc2nncc3ccccc23)cc1 | -10.3% (active) | -33.3% (active) | -30.1% (active) | 14.3% | -56.9% (active) | -42.2% (active) | -32.3% (active)
COc1cc2c(cc1OCCCOc1ccc(-c3cc4ccccc4c4ccccc34)cc1)N=C[C@@H]1CCCN1C2=O | -50.8% (active) | -30.8% (active) | -43.8% (active) | -75.1% (active) | -23.1% (active) | 2.28% (active) | -20.4% (active)
Cc1[nH]n(C(N)=S)c(=O)c1N=Nc1ccc(F)c(Cl)c1 | 143% | 107% | 111% | 103% | 95.5% | 95.7% | 90%
O=C(/C(=N/O)S(=O)(=O)c1ccccc1)c1cccs1 | 103% | 105% | 117% | 98% | 96.4% | 93.2% | 107%
COc1ccc(CCN2CCCN3C2=Nc2ccccc2S3(=O)=O)cc1 | 50.2% | -5.64% (active) | 28% | 19.3% | 17.4% | 21.7% | 25.8%
CCC(O)C(C)(C)C (configuration not stated) | 108% | 105% | 101% | 113% | 106% | 106% | 113%
Cc1nn(-c2ccccc2)c(Cl)c1C(CC(=O)c1ccc(Cl)cc1)CC(=O)c1ccc(Cl)cc1 | 85.6% | 90.9% | 96.4% | 92.7% | 75.4% | 99.1% | 86.1%
COc1ccc(C2CC(c3cccc(Nc4ccnc5cc(Cl)ccc45)c3)=NN2C=O)cc1 (configuration not stated) | 30.9% | -36% (active) | 18.7% | 22.4% | 7.09% (active) | 35.4% | 23.1%
C[n+]1ccc(C#N)c2ccccc21 | 102% | 95.8% | 90.6% | 87.5% | 80% | 114% | 100%
ClC1=C(Cl)C(Cl)=C(Cl)C1=C/C=C/c1ccccc1 | -12.6% (active) | -28.5% (active) | -55.2% (active) | -19.6% (active) | -98% (active) | -93.3% (active) | -77.8% (active)
O=C(O)c1ccc(NC(=O)c2ccc(Nc3ccnc(C(F)(F)F)c3)cc2)cc1 | 109% | 104% | 105% | 100% | 104% | 103% | 93.2%
Cc1nn(-c2ccccc2)c2nc3c(nc12)C(=O)CCC3 | 90.9% | 98.1% | 105% | 84.9% | 91.6% | 92% | 87.1%
Clc1cccc(Cc2cn3cc(-c4ccccc4)nc3s2)c1 | 77.5% | 33.1% | 30.2% | 21.1% | 42.6% | 17.7% | 12.1%
Cc1ccc(C=C2C(Cl)=C(Cl)C(Cl)=C2Cl)cc1 | -31.3% (active) | -61.9% (active) | -77.9% (active) | -23.8% (active) | -100% (active) | -94.8% (active) | -79.6% (active)
Cn1cc(-c2csc(-c3cn(C)c4ncccc34)n2)c2cc(F)cnc21 | 85.7% | 8.5% (active) | 61.7% | 58% | 72.5% | 77.3% | 60.7%
Nc1ccc(C2=NN(c3ccccc3)C(c3ccc(Cl)cc3)C2)cc1 (configuration not stated) | 70.4% | 49.9% | 41.2% | 14.5% | -57.3% (active) | 76.8% | 18.3%
Cc1c(C(N)=O)sc2nc(SCC(=O)Nc3ccc(Cl)cc3)n(-c3ccccc3)c(=O)c12 | 69.1% | 112% | 128% | 104% | 103% | 109% | 118%

SMILES | growth [1] | growth [2] | growth [3] | growth [4] | growth [5] | growth [6] | growth [7]
O=[N+]([O-])c1ccc(Oc2cccc(C(F)(F)F)c2)c([N+](=O)[O-])c1 | 3.1% (active) | -16.6% (active) | 13.5% | 112% | 3.46% (active) | 92.5% | 86.2%
O=C(Nc1ccc(Nc2ccncc2)cc1)c1ccc(Nc2ccnc3ccc([N+](=O)[O-])cc23)cc1[N+](=O)[O-] | 38.8% | 63.1% | 96.8% | 50.8% | 54.4% | 104% | 2.06% (active)
OCc1nnn(-c2ccccc2)c1CO | 157% | 114% | 105% | 106% | 105% | 119% | 116%
C/C(=C\CCc1ccoc1)CC/C=C(\C)CCCN1CCC(CO)CC1 | 54.2% | 44.2% | 18.2% | 28.9% | 31% | 46.5% | 44.6%
O=C1NC(=O)/C(=C\c2ccccc2)C2=C1CCCC2 | 35% | -76.3% (active) | -50.2% (active) | -49% (active) | 18.8% | 123% | 18%
O=C1C(=O)c2ccc(Br)cc2-c2cc(Br)ccc21 | 63% | 20.5% | -1.44% (active) | 0.468% (active) | -71.9% (active) | 87% | 73.1%
COc1cc(/C=C2\COc3ccc(O)cc3C2=O)cc(OC)c1 | 66.1% | 20.1% | 2.07% (active) | 8.22% (active) | 0.249% (active) | 109% | 17.4%
O=C(Nc1ccc(C2=NCCCN2)cc1)Nc1ccc(C2=NCCCN2)cc1 | 100% | 95.3% | 99.4% | 94% | 67.4% | 117% | 100%
O=C1C[C@@H]2/C(=C(O)\C=C\c3ccccc3)C(=O)C=C[C@@H]2O1 | -40.5% (active) | -31.6% (active) | -33.2% (active) | 6.03% (active) | -90.6% (active) | 99.6% | -91% (active)
O=C1Cc2cc(CCn3cncn3)c(Cl)cc2N1 | 68% | 34.4% | 54.2% | 29% | 79% | 75.1% | 36%
Cc1cc2c(cc1[N+](=O)[O-])NC(CNC(C)C)CC2 (configuration not stated) | 102% | 107% | 111% | 105% | 96.2% | 86.6% | 107%
COc1ccc(C2CC(c3ccc(OC)c(OC)c3)=NN2C(=O)c2cc(OC)c(OC)c(OC)c2)c(OC)c1 (configuration not stated) | 63.2% | 3.86% (active) | 62.2% | 35.1% | 68.7% | 96.5% | 61.5%
COC(=O)C[C@@H]1CC=CC(=O)/C1=C(O)/C=C/c1ccccc1 | -36.3% (active) | -32.1% (active) | -81.7% (active) | -3.08% (active) | -92.2% (active) | -95.1% (active) | -76.3% (active)
O=C(Nc1ccc(OCc2nnc(-c3ccccc3)o2)c(F)c1)Nc1ccc(Cl)c(C(F)(F)F)c1 | 68.3% | 27.5% | 17.6% | 8.14% (active) | 9.64% (active) | 14.4% | 1.65% (active)
Fc1ccc(-c2nnc(/C=C/c3cn(-c4ccccc4)nc3-c3ccccc3)o2)cc1 | 86.6% | 100% | 86.6% | 94% | 57% | 95% | 102%
CCOc1cc(C(C)(C)C)ccc1C1=N[C@H](c2ccc(Cl)cc2)[C@H](c2ccc(Cl)cc2)N1C(=O)N1CCN(CC#Cc2cccc3c2CN([C@@H]2CCC(=O)NC2=O)C3=O)CC1 | 22.9% | 33.6% | 26.9% | 8.49% (active) | 17.8% | 25.3% | 26.3%
Cc1nc2cc(NC(=O)CN3CCN(CCN4C(=O)c5cccc6cccc(c56)C4=O)CC3)ccc2s1 | 70.1% | 57.8% | 31.4% | 32.5% | 22.3% | 59.4% | 51.6%
COc1ccc2[nH]cc(/C=C3/C(=O)Nc4ccc(Cl)cc43)c2c1 | 40.9% | 22.9% | 53.7% | 40.7% | 13.5% | 43.9% | 3.07% (active)
